Results published in PubChem BioAssay (Tox21).
Inconclusive results are not listed. Values without a mark were called inactive. Active and inactive are the calls of the source. Calls come from the whole dose curve; as a rule, active = well fitted activation curve with a large enough effect in the repeat runs; inconclusive = weak or mixed curves; inactive = no such curve, though single readings can be large or run the other way.

biological target: Aryl hydrocarbon receptor (Homo sapiens) (UniProt P35869); assay: qHTS assay to identify small molecule that activate the aryl hydrocarbon receptor (AhR) signaling pathway (AID 743085); settings: HepG2 AhR-luc (HG2L7.5c1), luciferase, 24 h; series mostly up to 70.3 µM; activation: at the top concentration; note: nearly all actives have a fitted effect of over 15% in size;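 for activation: HG2L7.5c1 human HepG2 liver cells with stably integrated DRE-driven firefly reporter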
Source text: U.S. Tox21 Program National Center for Advancing Translational Sciences [NCATS] NIH Chemical Genomics Center [NCGC] U.S. Environmental Protection Agency [EPA] National Institutes of Environmental Health Sciences [NIEHS] National Toxicology Program [NTP] U.S. Food and Drug Administration [FDA] Tox21 Assay overview: The Aryl hydrocarbon Receptor (AhR), a member of the family of basic helix-loop-helix transcription factors, is crucial to adaptive responses to environmental changes. AhR mediates cellular responses to environmental pollutants such as aromatic hydrocarbons through induction of phase I and II enzymes but also interacts with other nuclear receptor signaling pathways. A cell based HepG2-AhR-luc assay (HG2L7.5c1 cell line, developed by Dr. Michael S. Denison, University of California at Davis, was used to assess the activation of AhR. HepG2 (human hepatocellular carcinoma) cells were stably transfected with an Ah receptor-responsive firefly luciferase reporter gene plasmid containing 20 dioxin responsive elements and luciferase reporter gene. Increased luciferase activity can be used to identify the compounds that induce AhR activation.
Tox21 Assay Protocol Summary: 4000 cells in 5 uL/well were dispensed into white wall/solid bottom 1536-well plates using a Multidrop Combi (Thermo Fisher Scientific Inc., Waltham, MA) dispenser. After the assay plates were incubated at 37C for 5 h, 23 nL of compound or DMSO vehicle was transferred to the assay plates by a pintool station (Kalypsys, San Diego, CA). The plates were incubated at 37C for 24 hr. After 1 ul/well of CellTiter-Fluor reagent (Promega, Madison, WI) was added into the assay plates using a Flying Reagent Dispenser (FRD) (Aurora Discovery, CA), the assay plates were incubated at 37C for 30 min. The fluorescence intensity in the plates was measured using a ViewLux plate reader (PerkinElmer, Shelton, CT), followed by the addition of 4 uL of ONE-Glo Luciferase Assay reagent (Promega) using an FRD (Aurora Discovery). After the assay plates were incubated at room temperature for 30 min, luminescence intensity was measured using a ViewLux plate reader (Perkin Elmer).
% is set by controls: 0 for no effect and ±100 for the full control effect; potency is the fitted concentration of half-maximal effect.

Chain of Aryl hydrocarbon receptor (Homo sapiens) (P35869 whole entry, looked up): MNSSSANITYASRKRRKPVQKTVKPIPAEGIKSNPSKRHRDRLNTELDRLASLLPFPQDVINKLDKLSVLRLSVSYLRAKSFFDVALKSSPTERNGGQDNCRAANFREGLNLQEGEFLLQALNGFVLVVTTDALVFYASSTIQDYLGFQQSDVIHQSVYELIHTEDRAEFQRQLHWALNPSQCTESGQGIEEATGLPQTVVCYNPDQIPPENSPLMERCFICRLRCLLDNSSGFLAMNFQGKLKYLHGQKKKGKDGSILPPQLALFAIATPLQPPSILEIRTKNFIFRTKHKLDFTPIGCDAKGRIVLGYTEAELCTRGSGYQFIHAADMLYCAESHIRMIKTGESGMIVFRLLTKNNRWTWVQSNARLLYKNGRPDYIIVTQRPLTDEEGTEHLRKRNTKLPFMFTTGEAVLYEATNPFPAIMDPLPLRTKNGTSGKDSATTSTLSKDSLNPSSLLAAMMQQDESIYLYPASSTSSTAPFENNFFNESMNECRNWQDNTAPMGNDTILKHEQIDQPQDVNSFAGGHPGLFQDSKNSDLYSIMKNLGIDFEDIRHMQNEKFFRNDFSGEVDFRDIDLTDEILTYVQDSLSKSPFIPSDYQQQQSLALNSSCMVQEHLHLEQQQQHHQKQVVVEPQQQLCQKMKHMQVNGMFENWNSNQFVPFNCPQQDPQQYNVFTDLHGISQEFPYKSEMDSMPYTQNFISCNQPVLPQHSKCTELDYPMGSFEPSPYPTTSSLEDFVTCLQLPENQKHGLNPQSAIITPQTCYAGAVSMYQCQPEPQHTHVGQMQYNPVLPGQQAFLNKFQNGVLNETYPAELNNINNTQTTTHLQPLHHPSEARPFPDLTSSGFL

| Structure (SMILES) | activation | Potency |
| --- | --- | --- |
| CC[C@H]1CC[C@H](NCc2cc3c(cc2OC)[C@H]2C[C@H]2C(=O)N3C)[C@H](c2ccccc2)N1 | -0.206% |  |
| CCCCN1C[C@H](O)[C@@H](O)[C@H](O)[C@H]1CO | -2.33% |  |
| CC/C=C\CCOC(=O)CCCCC | -0.444% |  |
| CCOc1ccc(OCC)c(Cl)c1 | -0.297% |  |
| OCc1ccccc1O | 2.26% |  |
| O=C(O)CN(CCN(CC(=O)O)CC(=O)O)CCN(CC(=O)O)CC(=O)O | -0.289% |  |
| CCOC(=O)c1ccccc1O |  | inactive |
| CCOC(=O)C(Br)c1ccccc1 (stereo not given) | -0.456% |  |
| Oc1ccccc1F | -2.31% |  |
| CCOC(=O)[C@H](CCc1ccccc1)N[C@@H](C)C(=O)N1Cc2cc(OC)c(OC)cc2C[C@H]1C(=O)O |  | 9.44 µM (active) |
| CCCCOc1cc(C(=O)NCCN(CC)CC)c2ccccc2n1 | 0.544% [at 32.5 µM] |  |
| CC(C)C(=O)OCC(C)(C)C(O)C(C)C (stereo not given) | -1.09% [at 95 µM] |  |
| CCCCCCCOC(=O)CCC | -0.904% |  |
| Cc1ncc(CO)c(CN)c1O | -0.193% |  |
| CC1=C(O)C(=O)OC1C (stereo not given) | 1.97% |  |
| C=O |  | inactive |
| O=C(O)[C@@H](O)[C@H](O)[C@H](O)[C@@H](O)C(=O)O | -4.3% |  |
| O=C1CCC(C2CCCCC2)CC1 | 4.11% |  |
| COc1ccc(S(=O)(=O)Nc2nnc(CC(C)C)s2)cc1 |  | inactive |
| C[C@@H]1CN(c2c(F)c(N)c3c(=O)c(C(=O)O)cn(C4CC4)c3c2F)C[C@H](C)N1 | -0.476% |  |

| Structure (SMILES) | activation | Potency |
| --- | --- | --- |
| C1CCOC1 | -0.922% [at 95 µM] |  |
| COc1cc2c(cc1N)oc1ccccc12 |  | 31.3 µM (active) |
| CC(C)C1=CC2=CC[C@@H]3[C@](C)(CCC[C@@]3(C)C(=O)O)[C@H]2CC1 | 2.23% |  |
| Cc1ccc(C(C)C)cc1O | -0.379% |  |
| CCOc1ccc(NC(N)=O)cc1 | 4.6% |  |
| CC(C)CC(=O)OCc1ccccc1 | 1.68% |  |
| FC(F)(F)C(Cl)(Cl)Cl | -2.47% |  |
| CC(=O)Nc1ccc(C)c(Cl)c1 | -0.633% |  |
| Cc1cc2nc(N)sc2cc1C |  | 6.17 µM (active) |
| CC(=O)OC(C)OC(C)=O | -0.967% [at 95 µM] |  |
| Cc1nnc(SCC2=C(C(=O)O)N3C(=O)[C@@H](NC(=O)Cn4cnnn4)[C@H]3SC2)s1 | 0.036% |  |
| CCCCc1ccc2nc(NC(=O)OC)[nH]c2c1 |  | 1.01 µM (active) |
| CC(=O)OC1C2(C)CCC(C2)C1(C)C (stereo not given) | -1.1% |  |
| CC1(C)S[C@@H]2[C@H](NC(=O)C(C(=O)O)c3ccccc3)C(=O)N2[C@H]1C(=O)O (stereo not given in full) | -0.103% |  |
| CCC(=O)Nc1ccc(O)cc1 | -0.308% |  |
| CCN[C@H]1CN(CCCOC)S(=O)(=O)c2sc(S(N)(=O)=O)cc21 | 0.0186% [at 32.5 µM] |  |
| CC1=C(CC(=O)O)c2cc(F)ccc2/C1=C\c1ccc(S(C)(=O)=O)cc1 | 5.33% |  |
| CC(C)OC(C)C | -2.55% [at 95 µM] |  |
| CCCCCCCCCC#N | -2.03% |  |
| O=c1oc2c(O)c(O)cc3c(=O)oc4c(O)c(O)cc1c4c23 | -0.625% |  |
